Among the test systems are HCT-15 colon; HT29 colon; SNB-75 CNS; SNB-19 CNS; U251 CNS; PC-3 prostate; SK-MEL-5 melanoma; UACC-62 melanoma; LOX IMVI melanoma; SK-MEL-28 melanoma; SK-MEL-2 melanoma; EKVX NSCLC; SN12C renal; UO-31 renal; TK-10 renal; ACHN renal; CAKI-1 renal; A498 renal; CCRF-CEM leukemia; MOLT-4 leukemia.
What all share (assay): NCI-60 one-dose screen, 48 h (100 = growth as untreated, 0 = no growth, -100 = all killed)
Holding throughout (settings): 10 µM unless noted

For eight molecules, growth results are on record in PubChem BioAssay (NCI).

Each structure is given as a SMILES string. The panel holds about 83,000 compounds, 20% with a hit somewhere; the sample as a whole holds those more often.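 Compound tested at a single concentration for 48 hours in 96-well plates; a percent growth value below 10 was scored as active.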 Values without a mark were called inactive. Calls of active or inactive are those of the source.

Consider `Cc1cc2c(C(C)C)c(O)c(O)c(/C=N/O)c2c(O)c1-c1c(C)cc2c(C(C)C)c(O)c(O)c(/C=N/O)c2c1O`, for which the growth was 29.3% with HCT-15 colon; 1.38% (active) in the assay on HT29 colon; 80.3% with SNB-75 CNS; 30.4% in the assay on SNB-19 CNS; 1.13% (active) in the assay with U251 CNS; 27.9% in the assay with PC-3 prostate. The growth in the assay with SK-MEL-5 melanoma was 16.3%; in the assay with UACC-62 melanoma, 9.12% (active); with LOX IMVI melanoma, -22.9% (active); with SK-MEL-28 melanoma, 19.8%; in the assay on SK-MEL-2 melanoma, -10.2% (active); in the assay with EKVX NSCLC, 27.2%. Moreover, the growth with SN12C renal is 43.7%; in the assay on UO-31 renal, 24.7%; in the assay with TK-10 renal it was 0.867% (active); with ACHN renal it was 24%; in the assay with CAKI-1 renal, 26.6%; in the assay on A498 renal, 57.2%. Besides, the growth in the assay with CCRF-CEM leukemia is 10.1%; in the assay with MOLT-4 leukemia, -7.59% (active).

On to `CN1CCN(Cc2ccc(NC(=O)c3cncc(C#Cc4c(N)ncc5c(F)cccc45)c3)cc2C(F)(F)F)CC1`, for which the growth in the assay on HCT-15 colon is -83.7% (active); in the assay on HT29 colon, -77.1% (active); with SNB-75 CNS it was -81% (active); in the assay on SNB-19 CNS, -97% (active); in the assay with U251 CNS it was -88.4% (active); in the assay with PC-3 prostate it was -69.2% (active). The growth in the assay on SK-MEL-5 melanoma was -87.2% (active); in the assay with UACC-62 melanoma, -93.3% (active); in the assay on LOX IMVI melanoma, -96.1% (active); with SK-MEL-28 melanoma, -86.5% (active); in the assay with SK-MEL-2 melanoma, -65.4% (active); in the assay with EKVX NSCLC, 10.6%. Also, the growth in the assay with SN12C renal is -92.6% (active); in the assay with UO-31 renal it was -86.2% (active); in the assay with TK-10 renal, -95.1% (active); in the assay with ACHN renal, -79% (active); in the assay on CAKI-1 renal, -70.4% (active); in the assay with A498 renal, -1.72% (active). In addition, the growth in the assay on CCRF-CEM leukemia is -39.8% (active); with MOLT-4 leukemia it was -72.4% (active).

As for `CC(C)(C#N)c1cc(C(=O)Nc2cc(Nc3ncccc3-c3ncnc4nc[nH]c34)ccc2F)cc(C(F)(F)F)c1`, the growth was 54% in the assay on HCT-15 colon; 20.7% in the assay with HT29 colon; 37% in the assay on SNB-75 CNS; 71.2% in the assay on SNB-19 CNS; 59.7% with U251 CNS; 63.9% in the assay with PC-3 prostate. Also, the growth is 24.4% with SK-MEL-5 melanoma; 3.16% (active) in the assay on UACC-62 melanoma; -9.46% (active) in the assay on LOX IMVI melanoma; 10.4% in the assay with SK-MEL-28 melanoma; 5.07% (active) with SK-MEL-2 melanoma; 62.8% in the assay on EKVX NSCLC. The growth with SN12C renal is 55.2%; with UO-31 renal, 17.5%; in the assay on TK-10 renal it was 68.5%; with ACHN renal, 44.4%; with CAKI-1 renal it was 24.3%; with A498 renal, -24.9% (active). The growth with CCRF-CEM leukemia was 57%; with MOLT-4 leukemia, 57.6%.

Consider `COc1ccc(/C=C2/CCc3cc4ccc(OC)cc4[o+]c32)c(O)c1`, for which the growth in the assay with HCT-15 colon is 4.44% (active); with HT29 colon, 29.6%; with SNB-75 CNS it was 90.9%; in the assay on SNB-19 CNS, 63.1%; in the assay on U251 CNS, 69.4%; in the assay on PC-3 prostate, 8.84% (active). Further, the growth was 67.8% in the assay on SK-MEL-5 melanoma; 47.5% in the assay with UACC-62 melanoma; 7.79% (active) in the assay on LOX IMVI melanoma; 47.8% in the assay with SK-MEL-28 melanoma; 85.6% in the assay on SK-MEL-2 melanoma; 75.7% in the assay with EKVX NSCLC. The growth with SN12C renal was 13.6%; with UO-31 renal, -28.7% (active); in the assay on TK-10 renal, 135%; in the assay with ACHN renal, 34.3%; in the assay on CAKI-1 renal, 81%; in the assay with A498 renal, 94.9%. Further, the growth is 9.94% (active) in the assay with CCRF-CEM leukemia and 0.523% (active) in the assay with MOLT-4 leukemia.

In the case of `N#C/C(=C\c1cccc2cnccc12)N1N=NC2C=CC=CC21` (stereo not given), the growth in the assay on HCT-15 colon is 13.5%; in the assay with HT29 colon, 12.7%; in the assay with SNB-75 CNS, 7.27% (active); in the assay with SNB-19 CNS, 66%; in the assay on U251 CNS, 70.6%; with PC-3 prostate it was 47.9%. Moreover, the growth in the assay on SK-MEL-5 melanoma is 46.4%; in the assay on UACC-62 melanoma, 37.1%; in the assay on LOX IMVI melanoma, 11.7%; in the assay on SK-MEL-28 melanoma, 43.8%; with SK-MEL-2 melanoma, 61.3%; in the assay with EKVX NSCLC it was 40.4%. For the same molecule, the growth with SN12C renal was 30.7%; with UO-31 renal it was 27.2%; in the assay on TK-10 renal, 55.6%; with ACHN renal it was 19.2%; with CAKI-1 renal, 27%; with A498 renal, 38.5%. In addition, the growth is 10.2% in the assay on CCRF-CEM leukemia and 31.7% in the assay on MOLT-4 leukemia.

As to `Cc1c(C)c2c(c(C)c1OC(=O)CCC(=O)[O-])CCC(C)(CCCCCCCCCCC[P+](c1ccccc1)(c1ccccc1)c1ccccc1)O2` (stereo not given), the growth in the assay with HCT-15 colon is 2.7% (active); in the assay on HT29 colon, 6.17% (active); in the assay with SNB-75 CNS, -31.5% (active); in the assay on SNB-19 CNS it was -42.4% (active); in the assay on U251 CNS, -70.1% (active); in the assay with PC-3 prostate, -31.9% (active). The growth is -98.3% (active) in the assay on SK-MEL-5 melanoma; -54.1% (active) in the assay with UACC-62 melanoma; -91.4% (active) in the assay on LOX IMVI melanoma; -77.3% (active) in the assay on SK-MEL-28 melanoma; -64.4% (active) in the assay with SK-MEL-2 melanoma; -25.1% (active) in the assay on EKVX NSCLC. For the same molecule, the growth in the assay with SN12C renal is -65.7% (active); in the assay on UO-31 renal, -3.37% (active); with TK-10 renal, -14.2% (active); with ACHN renal it was -5.75% (active); with CAKI-1 renal it was -28.3% (active); in the assay on A498 renal, -73.9% (active). Moreover, the growth in the assay on CCRF-CEM leukemia is 0.344% (active); in the assay with MOLT-4 leukemia, -25.5% (active).

With `CCCCCCCCOC(=O)c1c(C)[nH]c(/C=C2\N=C(c3ccc[nH]3)C=C2OC)c1C`, the growth is 1.19% (active) in the assay on HCT-15 colon; -11.2% (active) in the assay on HT29 colon; -20.8% (active) in the assay on SNB-75 CNS; 25.4% with SNB-19 CNS; -8.43% (active) in the assay with U251 CNS; 18% with PC-3 prostate. Also, the growth was -99.2% (active) in the assay with SK-MEL-5 melanoma; -25.7% (active) with UACC-62 melanoma; -44.9% (active) in the assay on LOX IMVI melanoma; -12.5% (active) with SK-MEL-28 melanoma; -70.3% (active) in the assay with SK-MEL-2 melanoma; 27.8% in the assay on EKVX NSCLC. In addition, the growth in the assay with SN12C renal is 11.7%; in the assay with UO-31 renal, -52.1% (active); with TK-10 renal, 9.67% (active); with ACHN renal it was -18.9% (active); with CAKI-1 renal, -13.2% (active); in the assay with A498 renal, -7.97% (active). Moreover, the values for the growth in the assay on CCRF-CEM leukemia and in the assay on MOLT-4 leukemia were 17.7% and 4.33% (active), respectively.

Take `C=C(CNCCc1ccc(O)cc1)[C@@H]1CC[C@]2(CO)CC[C@]3(C)[C@H](CC[C@@H]4[C@@]5(C)CCC(N)C(C)(C)[C@@H]5CC[C@]43C)[C@@H]12` (stereo not given in full): the growth is -79.3% (active) in the assay on HCT-15 colon; -49.9% (active) in the assay with HT29 colon; -97.8% (active) with SNB-75 CNS; -86.1% (active) in the assay with SNB-19 CNS; -84.4% (active) in the assay with U251 CNS; -75.3% (active) in the assay with PC-3 prostate. For the same molecule, the growth is -95.2% (active) in the assay with SK-MEL-5 melanoma; -86.7% (active) in the assay with UACC-62 melanoma; -86.7% (active) in the assay with LOX IMVI melanoma; -90.5% (active) with SK-MEL-28 melanoma; -81.4% (active) in the assay with SK-MEL-2 melanoma; -62.8% (active) with EKVX NSCLC. Besides, the growth is -81.7% (active) with SN12C renal; -98.9% (active) with UO-31 renal; -84.5% (active) with TK-10 renal; -71.9% (active) in the assay on ACHN renal; -81.8% (active) in the assay with CAKI-1 renal; 64.5% in the assay with A498 renal. The growth is -26.8% (active) with CCRF-CEM leukemia and -32.4% (active) in the assay with MOLT-4 leukemia.
